Experimental data published in PubChem BioAssay AID1570 (National Center for Advancing Translational Sciences (NCATS), 2009).
Records with an inconclusive call do not appear. The source made the active and inactive calls. Calls follow the shape of the dose curve; as a rule, active = well fitted inhibition curve with a large enough effect; inconclusive = small, poorly fitted or top-dose-only effect, or effect the other way; inactive = flat fitted curve, though single readings scatter.

Molecular target: Thyroid hormone receptor beta (Homo sapiens) (UniProt P10828)
Test: Concentration Response Confirmation Assay for Inhibitors of the Interaction of Thyroid Hormone Receptor and Steroid Receptor Coregulator 2, Fluorescein Fluoroprobe
Conditions: TRbeta LBD / fluorescein-SRC2 peptide, fluorescence polarization, 5 h; series mostly up to 92.2 µM
Excerpt: NIH Molecular Libraries Probe Production Network [MLPCN] NIH Chemical Genomics Center [NCGC] MLPCN Grant: DK058080 Assay Provider: R. Kip Guy, St. Jude Children's Research Hospital NCGC Assay Overview: Thyroid receptor (TR) regulates many homeostatic processes including basal metabolism, cardiovascular function, body weight, and lipid trafficking. TR modulators are potential therapeutics for obesity and hyperlipidemias but current thyroid analogs have undesirable side effects, particularly cardiac stimulation. To identify inhibitors that specifically prevent the interaction of TR with the steroid receptor coregulator 2 (SRC2), a fluorescence polarization assay was screened (Arnold et al., 2006). This assay detects interaction of the ligand-binding domain of human TRbeta with a fluorescein labeled SRC2 peptide, corresponding to a 20 amino acid region of the nuclear receptor interaction domain. Small molecule inhibitors that block the interaction of TR and SRC2 are detected by a decrease in fluorescence polarization. This assay is a confirmation assay for AID 1469. Arnold, L. A.; Estebanez-Perpina, E.; Togashi, M.; Shelat, A.; Ocasio, C. A.; McReynolds, A. C.; Nguyen, P.; Baxter, J. D.; Fletterick, R. J.; Webb, P.; Guy, R. K. A high-throughput screening method to identify small molecule inhibitors of thyroid hormone receptor coactivator binding. Sci STKE 2006, p 13.
NCGC Assay Protocol Summary: Five uL/well 0.6 uM TRbeta and 20 nM SRC2 Fluorescein in protein buffer (20mM Tris hydrochloride, 100mM NaCl, 10% glycerol, 1mM EDTA, 0.01% NP-40, 1mM DTT, 1uM T3 and 5% DMSO) was dispensed into black solid 1536-well plates (Grenier) using a solenoid-based dispenser. Following transfer of 23 nL compound or DMSO vehicle by a pin tool, the plates were centrifuged 15 s at 1000 RPM and incubated 5 hr at ambient temperature. The plates were read by an Envision (Perkin Elmer) to detect fluorescence polarization of SRC2 Fluorescein (480 nm excitation and 535 nm emission). Data were normalized to unbound (all components except TRbeta) and bound SRC2 Fluorescein controls. In this assay, we provide % activity data for each concentration as well as potencies for the active compounds. Keywords: NIH Roadmap, MLPCN, MLI, MLSMR, qHTS, NCGC, qHTS, thyroid hormone receptor, steroid receptor coactivator, fluorescence polarization

Chain of Thyroid hormone receptor beta (Homo sapiens) (P10828 whole entry, looked up): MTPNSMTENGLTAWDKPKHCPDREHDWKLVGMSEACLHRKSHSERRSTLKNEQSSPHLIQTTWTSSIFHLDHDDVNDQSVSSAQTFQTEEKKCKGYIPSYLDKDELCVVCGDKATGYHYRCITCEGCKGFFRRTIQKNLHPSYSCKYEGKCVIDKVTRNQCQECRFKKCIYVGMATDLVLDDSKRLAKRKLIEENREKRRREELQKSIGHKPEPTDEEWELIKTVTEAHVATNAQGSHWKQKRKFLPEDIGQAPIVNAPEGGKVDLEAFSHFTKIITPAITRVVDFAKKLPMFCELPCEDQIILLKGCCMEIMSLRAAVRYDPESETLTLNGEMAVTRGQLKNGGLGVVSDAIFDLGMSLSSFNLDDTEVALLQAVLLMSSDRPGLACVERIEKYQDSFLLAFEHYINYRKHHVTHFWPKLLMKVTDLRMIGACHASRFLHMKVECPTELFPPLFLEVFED

Potency, active:
COc1ccccc1Nc1cc2ccccc2c(=O)[nH]1 35.5 µM, Oc1ccc2ccccc2c1/C=N/c1nc2c(s1)CCCC2 31.6 µM

Potency, inactive:
CCN(C(=O)C1CCCN(c2ncnc3onc(-c4ccc(F)cc4)c23)C1)c1ccccc1 (centres undefined), Cc1ccc(-c2nc(S(=O)(=O)c3ccc(F)cc3)c(SCC(=O)NCC3CCCO3)o2)cc1 (centres undefined), CC1(C)CC(=O)C(N=Nc2cccc(S(=O)(=O)N3CCOCC3)c2)=C(O)C1, CCc1ccc2c(c1)c1nc(C)sc1n2CC, CC1=NN(Cc2ccccc2)C(=O)C1, Cn1c(=O)[nH]c2nnc(-c3ccc(Cl)c(Cl)c3)nc2c1=O

activity, negative = inhibition, inactive:
CCN(CC)S(=O)(=O)c1cccc(N=NC2=C(O)CCCC2=O)c1 -3.56% [at 0.0112 µM]
